Source: PubChem BioAssay (NCATS)
Inconclusive results are not listed. Calls of active or inactive are those of the source. The call rests on the fitted dose curve; in most records, active means well fitted curve in the direction sought with a large enough effect; inconclusive means small, poorly fitted or top-dose-only effect, or another doubt; inactive means no such curve, though single readings can be large; an effect the other way counts as inactive or inconclusive.

Assays:
C33A = assay: Primary qHTS to identify gynecologic anti-cancer compounds using libraries of approved drugs and bioactive compounds (AID 1345084); settings: Gynecologic cancer cell panel viability, ATPlite luminescence, 48 h; series mostly up to 57.5 µM; further: nearly all actives have a fitted effect of over 55% in size
Method in brief: (§1)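 Cytotoxicity screen measuring ATP content by luciferase luminescence. Each compound is applied at five concentrations for 48 h at 37 C with 5% CO2.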

CASKI = assay: as above; settings: Gynecologic cancer cell panel viability, ATPlite luminescence, 48 h; series mostly up to 57.5 µM
Method in brief: as §1

Es-2 = assay: as above; settings: Gynecologic cancer cell panel viability, ATPlite luminescence, 48 h; series mostly up to 57.5 µM
Method in brief: as §1

HeLa = assay: as above; settings: Gynecologic cancer cell panel viability, ATPlite luminescence, 48 h; series mostly up to 57.5 µM
Method in brief: as §1

Hek293T = assay: as above; settings: Gynecologic cancer cell panel viability, ATPlite luminescence, 48 h, control line for the selectivity index; series mostly up to 57.5 µM
Method in brief: as §1

JEG-3 = assay: as above; settings: Gynecologic cancer cell panel viability, ATPlite luminescence, 48 h; series mostly up to 57.5 µM
Method in brief: as §1

Tov112D = assay: as above; settings: Gynecologic cancer cell panel viability, ATPlite luminescence, 48 h; series mostly up to 57.5 µM
Method in brief: as §1

Tov-21-G = assay: as above; settings: Gynecologic cancer cell panel viability, ATPlite luminescence, 48 h; series mostly up to 57.5 µM
Method in brief: as §1

PA-1 = assay: as above; settings: Gynecologic cancer cell panel viability, ATPlite luminescence, 48 h; series mostly up to 57.5 µM
Method in brief: as §1

SKOV3 = assay: as above; settings: Gynecologic cancer cell panel viability, ATPlite luminescence, 48 h; series mostly up to 57.5 µM
Method in brief: as §1

OV90 = assay: as above; settings: Gynecologic cancer cell panel viability, ATPlite luminescence, 48 h; series mostly up to 57.5 µM
Method in brief: as §1

[1] = qHTS assay to identify inhibitors of the type 1 interferon - major histocompatibility complex class I in skeletal muscle: Counter screen cell viability and HiBit confirmation (AID 1347412); settings: iHSKM muscle cells + IFN-b, HiBiT or CellTiter-Glo, 24 h; further: nearly all actives have a fitted effect of over 60% in size
Method in brief: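 Human myoblast knock-in line, 4.0 ng/ml IFN-beta stimulation, 24 h compound treatment. Endpoints: HiBiT lytic luminescence (HLA-B level) and CellTiter Glo (ATP). Dosing 12 concentrations, 3-fold steps, 46 uM highest final.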

Measured: Potency
Potency means the concentration at half of the fitted maximal effect.

C[C@H](Oc1cc(-c2cnn(C3CCNCC3)c2)cnc1N)c1c(Cl)ccc(F)c1Cl
inactive: C33A | CASKI | Es-2 | HeLa | Hek293T | JEG-3 | Tov112D

CCCc1cc(C)[nH]c(=O)c1CNC(=O)c1cc(-c2ccc(N3CCN(C(C)C)CC3)nc2)cc2c1cnn2C(C)C
inactive: C33A | CASKI | Es-2 | HeLa | Hek293T | Tov-21-G | Tov112D

Nc1nc2c(c(N3CC[C@@H](N)C3)n1)CCCc1ccccc1-2
active: SKOV3 28.2 µM
inactive: C33A | CASKI | Es-2 | HeLa | JEG-3 | PA-1 | Tov-21-G | Tov112D

COc1cc(C#N)ccc1S(=O)(=O)Nc1ccc2c(c1)cc(C)c(=O)n2C
inactive: C33A | CASKI | Es-2 | HeLa | Hek293T | JEG-3 | OV90 | PA-1 | Tov-21-G | Tov112D

NC(=O)c1cnc(N[C@@H]2CCCC[C@H]2N)nc1Nc1cccc(-n2nccn2)c1
inactive: C33A | CASKI | Es-2 | HeLa | Hek293T | JEG-3 | Tov112D

CCNC1(C(N)=O)CCN(c2ncnc3c2nc(-c2ccccc2Cl)n3-c2ccc(Cl)cc2)CC1
inactive: C33A | CASKI | Es-2 | HeLa | Hek293T | OV90 | PA-1 | SKOV3 | Tov-21-G | Tov112D

COc1ccc(NC(=O)c2ccc(-c3ccc(-c4nnc(C)o4)cc3C)cc2)cc1N1CCN(C)CC1
inactive: C33A | CASKI | Es-2 | HeLa | Hek293T | JEG-3 | OV90 | SKOV3 | Tov-21-G | Tov112D

CC(C)CCCCC(=O)N[C@@H](CO)C(=O)N[C@@H](CC(C)C)C(=O)[C@@]1(CO)CO1
inactive: C33A | CASKI | Es-2 | HeLa | Hek293T | JEG-3 | OV90 | SKOV3 | Tov112D

O=C(Nc1ccc(-n2nc(C(F)(F)F)cc2C(F)(F)F)cc1)c1ccncc1F
inactive: C33A | CASKI | Es-2 | HeLa | Hek293T | JEG-3 | OV90 | SKOV3 | Tov-21-G | Tov112D

Nc1cccc(CNC(=O)c2ccc(Oc3ccc(OCc4cccc(F)c4)cc3)nc2)c1
inactive: C33A | CASKI | Es-2 | HeLa | Hek293T | JEG-3 | OV90 | PA-1 | Tov-21-G | Tov112D

CN(C)CCN(Cc1ccccc1)C(=O)c1cc(-c2ccc(F)cc2)n2nc(C(C)(C)C)cc2n1
inactive: C33A | CASKI | Es-2 | HeLa | Hek293T | JEG-3 | Tov-21-G | Tov112D

CN1CCN(C2CCN(C(=O)Nc3cc(Oc4ccc(NC(=O)C5(C(=O)Nc6ccc(F)cc6)CC5)c(F)c4)ccn3)CC2)CC1
active: [1]; HiBiT 4.97 µM | [1]; Viability 14 µM
inactive: C33A | CASKI | HeLa | Hek293T | Tov112D

C=C1C(=O)O[C@@H]2/C=C(\CO)CC/C=C(/C=O)C[C@H](O)[C@@H]12
inactive: C33A | CASKI | HeLa | JEG-3 | OV90 | Tov112D
active: Tov-21-G 28.2 µM

O=c1cc(N2CCOCC2)nc2c3ccccc3ccn12
inactive: C33A | Es-2 | HeLa | Hek293T | JEG-3 | OV90 | PA-1 | Tov-21-G | Tov112D

O=C(O)CSc1cc(NS(=O)(=O)c2ccc(Br)cc2)c2ccccc2c1O
inactive: C33A | CASKI | Es-2 | Hek293T | OV90

O=C(NCCCn1ccnc1)c1cc(-c2ccco2)on1
inactive: C33A | CASKI | HeLa | Hek293T | JEG-3 | OV90 | SKOV3 | Tov112D

Cc1nc(NC(=O)N2CCCC2C(N)=O)sc1-c1ccnc(C(C)(C)C(F)(F)F)c1 (stereo unspecified)
active: CASKI 3.55 µM | SKOV3 8.91 µM
inactive: C33A | Es-2 | Hek293T | JEG-3 | Tov-21-G | Tov112D

COCC(=O)NC/C=C/c1ccc2ncnc(Nc3ccc(Oc4ccc(C)nc4)c(C)c3)c2c1
active: SKOV3 31.6 µM
inactive: C33A | Es-2 | HeLa | Hek293T | JEG-3 | OV90 | PA-1 | Tov-21-G | Tov112D
